High-throughput results as filed in PubChem BioAssay.
The list is not random: actives were taken first. Their share in the collection is about 1.8%.
NOD2 RIPK2 PPI = blocks binding of human NOD2 to RIPK2; CHO BLA complementation NOD2-RIPK2, CCF4 ratio; inhibition, % at 4.98 µM; 0.38% of 360,000 active; in the data active means inhibition above about 21%;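 further: 0% = vehicle only and 100% = reference blocker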
LANA-H2B inh = blocks KSHV LANA binding to histone H2A/H2B | Q9QR71 | cell-free LANA-H2A/H2B peptide, fluorescence polarization | inhibition, % (no concentration beside the values) | 0.6% of 320,000 active; in the data active means inhibition mostly above about 10%, no sharp cut-off; inactive means mostly below about 6.7%
TLR9-MyD88 block = blocks human TLR9 binding to MyD88 | CHO BLA complementation TLR9-MyD88, CCF4 FRET ratio | Q9NR96+Q99836 | 0.21% of 340,000 active | inhibition, % at 4.98 µM;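 active means inhibition above the mean over all tested compounds plus 3 SD, cut at about 21% in these data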;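 further: 0% = DMSO only wells and 100% = clavulanate BLA inhibitor control wells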
HTR2A ag = agonists of mouse serotonin 5-HT2A receptor (HTR2A); P35363; AID 624169; activation, % at 7.6 µM; CHO-K1 mHTR2A beta-arrestin complementation, luminescence; percent of 30 µM serotonin response; 0.66% of 360,000 active;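 active means activation above a run cutoff, the mean activation of all tested compounds plus 3 SD, cut at about 14% in these data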;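 further: 0% = plate median of compound wells and 100% = 30 µM serotonin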
TLR4-MyD88 BLA = TLR4-MyD88 interaction inhibition in cells. O00206+Q99836. HeLa CL3-4 TLR4/MyD88 BLA complementation, FRET ratio. inhibition, % at 8.4 µM. 0.18% of 200,000 active; in the data active means inhibition above about 25%;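 further: 0% = vehicle and 100% = reference inhibitor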
Rtt109 Vps75 = inhibitors of Candida albicans Rtt109/Vps75 histone acetyltransferase. inhibition, % at 34.9 µM. purified Rtt109/Vps75, ThioGlo CoA-SH fluorescence, 4 h. Q5AAJ8. 0.16% of 330,000 active;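 active means inhibition of at least 50% in every replicate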
NOD2 RIPK2 conf = NOD2-RIPK2 interaction inhibition confirmed; shares compounds with NOD2 RIPK2 PPI; CHO cells, NOD2-RIPK2 BLA complementation, CCF4 FRET; inhibition, % at 4.98 µM; 70% of 1,200 active; AID 624370;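 active means mean inhibition across replicates above a set limit taken from the earlier primary screen, cut at about 21% in these data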;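 further: 0% = DMSO-only wells and the high end = clavulanate BLA-blocked wells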
BLA counter = hits BLA reporter in NOD2-RIPK2 inhibitor counterscreen; AID 624371; 57% of 1,200 active; CHO BLA reporter, CCF4 FRET ratio; shares compounds with NOD2 RIPK2 PPI; inhibition, % at 4.98 µM;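 active means mean inhibition above the low-control mean inhibition plus three low-control SD, cut at about 11% in these data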;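 further: 0% = DMSO only wells and 100% = clavulanate high control wells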
The depositor's hits bear a star; i = inactive; x = not tested or not shown; ! = not confirmed by another sample.

SMILES | NOD2 RIPK2 PPI | LANA-H2B inh | TLR9-MyD88 block | HTR2A ag | TLR4-MyD88 BLA | Rtt109 Vps75 | NOD2 RIPK2 conf | BLA counter
CCO[C@H]1OC(C(=O)N2CCN(Cc3ccc4c(c3)OCO4)CC2)=C[C@@H](c2csc3ccccc23)[C@@H]1CCCO | 22.5* | 7.0 | -12.7 | 7.0 | -5.9 | 1.9 | 11.8 | -1.3
CCOC(=O)[C@H]1[C@H]2COc3cc(OC)ccc3[C@@H]2N2C(=O)CN(C)C(=O)[C@@]12C | 0.7 | 2.3 | 8.0 | -4.1 | x | -3.8 | x | x
COc1ccc2ccccc2c1-c1sc(Nc2ccccc2)n[n+]1-c1ccc(F)cc1 | 31.7* | -2.2 | 8.2 | -12.1 | x | 12.3 | 19.6 | 2.8
CC1=CC(=O)C(C(C)C)=C/C1=N/OS(=O)(=O)c1ccccc1 | 58.9* | 2.6 | 6.3 | 0.4 | x | -9.1 | 36.5* | 0.4
Cc1cc(N2CCN(C(C(=O)NC3CCCC3)c3ccc(F)cc3)CC2)c2ccccc2n1 (stereo unspecified) | 5.3 | x | x | -6.1 | x | x | x | x
Cc1cc(Br)ccc1NC(=O)CNC(=O)Cn1ncc(Cl)c(Cl)c1=O | 24.7* | -1.8 | 5.0 | -4.0 | -3.5 | 8.0 | 36.1* | 3.9
CCOC(=O)C1=CCC(c2cccs2)N(S(=O)(=O)c2ccc(C)cc2)C1 (stereo unspecified) | 6.7 | x | x | -7.8 | x | x | x | x
CCCCN(C)CC(O)Cn1cc(/C=C/C(=O)c2ccc(C)cc2)c2ccccc21 (stereo unspecified) | 31.8* | -2.5 | 14.1 | -3.4 | x | -1.7 | 43.9* | 41.3*
OC[C@@H]1[C@@H](c2ccc(Cl)cc2)C(c2cccc(Cl)c2)=NN1c1ccccc1 | 34.3* | x | 1.7 | 5.2 | x | -2.6 | 29.7* | 59.4*
N#Cc1c2ccc(O)cc2n2ccccc12 | 22.4* | 1.0 | 13.4 | 1.1 | 3.9 | -65.3 | 21.0* | 26.0*
Fc1ccccc1N1CCN(C2CCCN(Cc3cccc(C(F)(F)F)c3)C2)CC1 (stereo unspecified) | -2.9 | -2.1 | 0.1 | 2.9 | x | 2.4 | x | x
[O-][n+]1ccccc1/C=C/c1ccccc1 | 0.2 | -1.3 | 0.9 | 2.0 | x | 0.8 | x | x
COc1ccccc1CC(=O)NC1CCCc2ccccc21 (stereo unspecified) | -9.6 | 2.9 | 8.3 | 7.7 | -0.2 | -2.1 | x | x
N#Cc1ccccc1OCC(=O)NCC(c1cccs1)N1CCOCC1 (stereo unspecified) | 6.8 | 1.7 | -7.0 | 4.4 | x | 8.2 | x | x
S=c1[nH]nc(-c2cc3c(s2)-c2ccccc2CC3)o1 | 30.4* | -0.4 | 11.7 | -2.2 | 15.7 | i | 25.4* | 38.5*
O=C(Nc1ccc(F)cc1)C(c1ccccc1)N1CCN(c2cccc(C(F)(F)F)n2)CC1 (stereo unspecified) | -4.1 | x | x | -3.4 | x | x | x | x
COc1cc(CC(=O)NCC(C)(C)N2CCOCC2)cc(OC)c1OC | 38.4* | -6.9 | -4.4 | 8.3 | x | -9.2 | -1.5 | -0.8
c1ccc(N2CC3COc4ccccc4C3=N2)cc1 (stereo unspecified) | 8.6 | x | -12.3 | 4.2 | x | -38.5 | x | x
O=C(Cn1ncc(Cl)c(Cl)c1=O)Nc1ccc2c(c1)OCO2 | 21.3* | 7.5 | 9.5 | 0.8 | x | -4.7 | 24.8* | 5.0
COC(=O)[C@@]1(Cc2ccc(F)cc2)[C@H]2c3cc(C(=O)N(C)C)n(CC4CC4)c3C[C@H]2CN1C(=O)c1ccccc1 | -3.7 | x | x | -2.0 | x | x | x | x
Cc1cc(SC#N)cc(C)c1NC(=O)CCl | 30.7* | 0.9 | 10.4 | -0.1 | 12.9 | 19.3 | 28.3* | -0.6
CCCCn1c(=O)[nH]c(=O)c2c1nc(CN1C(=O)c3ccccc3S1(=O)=O)n2CCC | -9.5 | 2.8 | -6.9 | -3.0 | 0.8 | 12.9 | x | x
O=C1C(O)=CC(=C(c2ccccc2)c2ccccc2)c2ccccc21 | 34.3* | x | 8.9 | -2.7 | x | -9.4 | 1.1 | -2.7
O=C(NC1CCCCC1)C(C1CC1)n1c(=O)c(-c2cc3ccccc3[nH]2)nc2ccccc21 (stereo unspecified) | 44.0* | x | x | 4.5 | x | x | 38.3* | 63.7*
Cc1nc(NCc2ccc(S(N)(=O)=O)cc2)c2c(C)c(C)sc2n1 | -6.4 | 0.7 | -0.2 | -5.2 | x | -3.3 | x | x
